C diff HTS – blocks growth of Clostridium difficile; Clostridium difficile clinical isolate growth, OD600, 24 h; active compounds read low; growth activity, negative = inhibition, % at 16 µg/mL (by protocol); actives 0.25% (n = 86,000);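 active means mean growth activity at or below -80% and every replicate also at or below -80%; inconclusive means mean at or below -80% but some replicate above -80%; inactive means mean growth activity above -80%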;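 further: 0% = DMSO wells and -100% = levofloxacin 16 µg/mL wells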
T cruzi growth-1 – T. cruzi proliferation inhibition | T. cruzi beta-gal in NIH3T3, GalScreen luminescence, 90 h | inhibition, % at 8.34 µM | actives 5.9% (n = 77,000);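 active means mean inhibition above about 93%, with at least 55% of replicates each passing it, limit read from the data, passing the limit was not always enough; inconclusive means only one of those two conditions holds; inactive means neither condition holds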
T cruzi growth-2 – inhibitors of T. cruzi proliferation; shares compounds with T cruzi growth-1; T. cruzi beta-gal in NIH3T3, GalScreen luminescence, 90 h; inhibition, % at 8.35 µM; actives 72% (n = 5,600);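 active means mean replicate inhibition above about 95% and at least 55% of replicates individually reaching it, limit read from the data; inconclusive means only one of the two criteria is met; inactive means neither criterion is met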
T cruzi growth-3 – Trypanosoma cruzi proliferation inhibition; shares compounds with T cruzi growth-1; T. cruzi beta-gal in NIH3T3, GalScreen luminescence, 90 h; inhibition, % at 2.09 µM; actives 21% (n = 5,600); AID 651740;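 active means mean inhibition above about 95%, with at least 55% of replicates also reaching it, limit read from the data; inconclusive means meets just one of the two conditions; inactive means meets neither condition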;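 further: plate controls were neutral control median for no effect and positive control median for full effect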
3T3 cytotox – kills mouse NIH/3T3 fibroblasts; NIH/3T3 viability, CellTiter-Glo ATP luminescence, 90 h; shares compounds with T cruzi growth-1; cytotoxicity (signal decrease), % at 8.35 µM; actives 14% (n = 5,600);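 active means mean signal decrease across replicates above about 35% based on untreated-well scatter, with enough replicates individually passing, limit read from the data; inconclusive means no rule stated though some were filed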;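 further: 0% = median of neutral control wells and 100% = median of positive control wells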
3T3 cytotox 2 – kills mouse NIH/3T3 fibroblasts | shares compounds with T cruzi growth-1 | AID 651744 | inhibition, % at 24.9 µM | actives 56% (n = 5,600) | NIH/3T3 viability, CellTiter-Glo ATP luminescence, 90 h;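 active means mean loss of cell viability signal at or above a set limit, and enough replicates individually reaching it; inconclusive means meets only the mean limit or only the replicate share; inactive means meets neither condition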;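 further: 0% = median of neutral control wells and 100% = median of positive control wells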
Numbers without * were called inactive; ? = inconclusive; · = no result shown; + = active, no number. Shown is part of a subset that was picked to be rich in hits.

SMILES	C diff HTS	T cruzi growth-1	T cruzi growth-2	T cruzi growth-3	3T3 cytotox	3T3 cytotox 2
C[C@@H]1CN([C@H](C)CO)C(=O)c2cccc(NC(=O)Nc3ccc(C(F)(F)F)cc3)c2O[C@@H]1CN(C)S(=O)(=O)c1cccs1	6.4	92.9*	99.3*	46.0	20.0	105.4*
CCNC(=O)[C@H]1[C@H](CO)[C@H]2Cn3c(cccc3=O)[C@H]2N1CC1CCCCC1	·	+	38.9	7.5	-0.1	-1.4
C[C@@H]1CN([C@@H](C)CO)C(=O)c2cc(NC(=O)Nc3ccc(C(F)(F)F)cc3)ccc2O[C@@H]1CN(C)S(=O)(=O)c1cccs1	·	42.7	·	·	·	·
CO[C@H]1CN(C)C(=O)c2cc(NC(=O)C3CC3)ccc2OC[C@H](C)N(C(=O)CN2CCOCC2)C[C@@H]1C	·	21.3	·	·	·	·
CS(=O)(=O)Nc1ccc2c(c1)[C@@H]1C[C@@H](CC(=O)NCc3ccccn3)O[C@H](CO)[C@@H]1O2	5.1	8.1	·	·	·	·
C[C@@H]1CN([C@@H](C)CO)S(=O)(=O)c2ccc(C#CC3CCCC3)cc2O[C@@H]1CN(C)C(=O)Cc1ccncc1	-0.8	121.9*	97.2*	78.8	13.2	62.2*
C[C@@H]1CN([C@H](C)CO)S(=O)(=O)c2ccc(C#CCN(C)C)cc2O[C@@H]1CN(C)C(=O)C1CCC1	-0.7	71.5	·	·	·	·
COc1ccc(S(=O)(=O)N(C)C[C@@H]2OCCCC[C@@H](C)Oc3ccc(NS(=O)(=O)c4ccc(F)cc4)cc3C(=O)N([C@H](C)CO)C[C@H]2C)cc1	16.2	101.3*	111.3*	67.2	22.2	-5.6
CC(C)NC(=O)N(C)C[C@@H]1Oc2cc(C#Cc3cccc(F)c3)ccc2S(=O)(=O)N([C@@H](C)CO)C[C@@H]1C	-12.3	91.7	·	·	·	·
COc1ccc(-c2cnc3c(c2)C(=O)N([C@@H](C)CO)C[C@H](C)[C@H](CN(C)S(=O)(=O)c2ccc(OC)cc2)O3)cc1	·	84.5	·	·	·	·
CCCC#Cc1ccc([C@H]2[C@H](CO)N3CCCCN(Cc4cccnc4)C[C@@H]23)cc1	-0.1	115.1*	108.5*	68.8	-15.4	90.2*
CCCC#Cc1ccc2c(c1)O[C@@H](CN(C)Cc1ccccn1)[C@H](C)CN([C@H](C)CO)S2(=O)=O	0.7	?	96.9*	28.1	68.7*	105.3*
O=C(C1CC1)N1[C@H](CO)[C@@H]2c3ccccc3N(S(=O)(=O)c3ccccc3)C[C@@H]21	2.1	-30.2	·	·	·	·
O=C(C[C@H]1CC[C@@H]2[C@H](COC[C@@H](O)CN2S(=O)(=O)c2ccc(Cl)cc2)O1)NCc1ccc(Cl)c(Cl)c1	·	97.2*	104.2*	23.5	8.8	62.2*
CO[C@H]1CN(C)C(=O)c2cc(NS(=O)(=O)c3ccc(C)cc3)ccc2OC[C@@H](C)N(Cc2nccs2)C[C@H]1C	20.9	107.1*	104.0*	24.6	-3.3	40.3*
Cc1ccc(S(=O)(=O)N[C@H]2CC[C@H](CCn3cc(-c4cccc(F)c4)nn3)O[C@H]2CO)cc1	2.9	-39.0	·	·	·	·
C[C@H](CO)N1C[C@H](C)[C@H](CN(C)C(=O)Nc2ccccc2)Oc2ncc(C#Cc3ccc(F)cc3)cc2C1=O	16.9	70.4	·	·	·	·
CO[C@@H]1CN(C)C(=O)c2cc(NS(C)(=O)=O)ccc2OC[C@H](C)NC[C@@H]1C	-2.6	·	·	·	·	·
COc1ccccc1CN1[C@@H]2Cn3c(ccc(C4=CCCC4)c3=O)[C@H]1[C@@H](C(=O)N(C)C)[C@@H]2CO	1.8	56.4	·	·	·	·
C[C@@H]1CCCCO[C@@H](CN(C)C(=O)C2CCCCC2)[C@H](C)CN([C@@H](C)CO)C(=O)c2cc(NS(=O)(=O)c3ccc(Cl)cc3)ccc2O1	1.9	?	109.1*	68.8	-15.7	33.5*
C[C@H](CO)N1C[C@H](C)[C@@H](CN(C)C(=O)C2CC2)Oc2cc(C#CCN(C)C)ccc2S1(=O)=O	-3.0	100.0*	107.3*	92.1	14.0	15.0
C[C@H](CO)N1C[C@H](C)[C@@H](CN(C)C)Oc2ccc(NC(=O)CCC(F)(F)F)cc2CC1=O	0.2	·	·	·	·	·
COc1ccccc1NC(=O)N(C)C[C@@H]1Oc2ncc(C#CCC(C)C)cc2C(=O)N([C@H](C)CO)C[C@@H]1C	5.4	74.0	·	·	·	·
COc1ccc(S(=O)(=O)N2CCCCN3[C@@H](CO)[C@H](c4ccc(C#CC5CC5)cc4)[C@@H]3C2)cc1	40.6	109.0*	101.6*	66.4	45.3*	104.5*
CO[C@H]1CN(C)C(=O)c2ccc(NS(=O)(=O)c3cccc(Cl)c3)cc2OC[C@@H](C)NC[C@@H]1C	·	97.5*	80.1	12.7	0.4	-14.8
SMILES	C diff HTS	T cruzi growth-1	T cruzi growth-2	T cruzi growth-3	3T3 cytotox	3T3 cytotox 2
C[C@H]1CN([C@@H](C)CO)S(=O)(=O)c2ccc(C#Cc3ccncc3)cc2O[C@@H]1CN(C)C(=O)C1CC1	·	66.0	·	·	·	·
OC[C@@H]1[C@H](c2ccc(-c3ccccc3F)cc2)[C@H]2CN(Cc3ccncc3)CCCCN12	-13.2	106.7*	92.8	84.7	45.8*	102.9*
C[C@H](CO)N1C[C@H](C)[C@@H](CN(C)S(C)(=O)=O)OCc2ccccc2-c2ccccc2C1=O	-4.9	39.9	·	·	·	·
CS(=O)(=O)N1[C@@H](C#N)[C@@H](c2ccc(C#CC3CCCCC3)cc2)[C@@H]1CO	8.6	74.1	·	·	·	·
O=C(C[C@H]1CC[C@H](NC(=O)Nc2cccc(F)c2)[C@@H](CO)O1)NCC1CC1	·	24.4	·	·	·	·
COc1ccccc1S(=O)(=O)N(C)C[C@@H]1Oc2cc(/C=C/c3ccccc3)ccc2S(=O)(=O)N([C@H](C)CO)C[C@@H]1C	11.7	127.9*	100.1*	103.4*	-4.1	28.8*
COc1cccc(CNC(=O)C[C@@H]2CC[C@@H](NC(C)=O)[C@H](CO)O2)c1	·	17.5	·	·	·	·
COc1ccc(NC(=O)Nc2ccc3c(c2)C(=O)N([C@@H](C)CO)C[C@@H](C)[C@H](CN(C)C(=O)Nc2cccc4ccccc24)OCCCC[C@@H](C)O3)cc1	-0.5	-2.4	·	·	·	·
O=C(C[C@@H]1CC[C@@H](NS(=O)(=O)c2ccccc2)[C@@H](CO)O1)NCc1ccncn1	1.5	-28.2	·	·	·	·
Cc1noc(C)c1S(=O)(=O)N(C)C[C@@H]1Oc2ccc(NC(=O)C3CCCCC3)cc2CC(=O)N([C@H](C)CO)C[C@@H]1C	-3.6	-7.3	·	·	·	·
C[C@H](CO)N1C[C@H](C)[C@@H](CN(C)C(=O)C2CCC2)Oc2ncc(Br)cc2C1=O	·	-5.7	·	·	·	·
C[C@@H]1CCCCO[C@@H](CN(C)C(=O)C2CCCCC2)[C@@H](C)CN([C@@H](C)CO)C(=O)c2cc(NS(=O)(=O)c3ccc(Cl)cc3)ccc2O1	-1.6	92.7	·	·	·	·
CCNC(=O)[C@H]1[C@H](CO)[C@H]2Cn3c(cccc3=O)[C@@H]1N2CC1CCOCC1	-6.2	·	·	·	·	·
